Assay results as given in PubChem BioAssay (NCI).
About 83,000 compounds went through this panel and 20% of them were active in at least one assay; those are over-represented in the sample as a whole.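 Cells were grown in 96-well plates and exposed to the test compound at a single concentration for 48 hours; results are reported as percent growth, with values below 10 considered active.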 Values without a mark were called inactive. Active and inactive are the calls of the source. Where a SMILES comes first, the peptide text is derived from it. [ ]: non-standard residue; d: D form. ξ: configuration not given here. ξD = NC(CC(=O)O)C(=O)O

System: M14 melanoma
Assay: NCI-60 one-dose screen, 48 h (100 = growth as untreated, 0 = no growth, -100 = all killed)
Conditions: 10 µM unless noted
Procedure: Growth inhibition of the M14 human tumor cell line is measured as a screen for anti-cancer activity. Cells are grown in 96 well plates and exposed to the test compound for 48 hours. Compounds are tested at a single concentration, which is 10^-5 M for most compounds. The reported endpoint is percent growth (GI% or GIPRCNT), where numbers from 0 - 100% represent growth inhibition, and numbers from -100% - 0 represent cell death. For example, a value of 40 represents 60% growth inhibition. A value of 0 means no net growth occurred over the course of the experiment. A value of -40 indicates 40% of cells at the beginning of the experiment died by the end of the experiment. A value of -100 means all cells are dead at the end of the experiment.
NCI-60 Human Tumor Cell Lines Screen was performed using the standard one-dose NCI protocol, which is described in more detail at https://dtp.cancer.gov/discovery_development/nci-60/default.htm.
Compounds with GIPRCNT values below 10 were considered active. Activity score was based on GIPRCNT using the following formula: […]
Score is 0 for GIPRCNT values of 100 or above, 50 for GIPRCNT values of 0, and 100 for GIPRCNT values of -100.

Structure (SMILES) | growth
Cc1cc2nc(CC(=O)c3ccncc3)c(=O)[nH]c2cc1C | 106%
COC(=O)c1ccc(=O)c2nc3/c(=C/O)c(O)cc(=O)c3[nH]c12 | 26.8%
O=C1Nc2ccc(Br)cc2C1=O | 98.4%
CCC1C[N+]2=C(c3cc(OC)c(OC)cc3CC2)c2c1cc1n2CCc2cc(OC)c(OC)cc2-1 (stereo not given) | 36.1%
c1ccc2sc(SSN3CC4CCC(CC4)C3)nc2c1 | 110%
Oc1ccc2ccccc2c1N=Nc1nccs1 | 26.3%
COc1cc(/C=C/C(=O)CC(=O)/C=C/c2ccc(O)c(OC)c2)ccc1O | 7.15% (active)
CC[n+]1ccc(Nc2ccc(NC(=O)c3ccc(Nc4cc[n+](CC)c5ccc([N+](=O)[O-])cc45)cc3)cc2)cc1 | 83.7%
CC(C)(C)CC(C)(C)c1ccc(OCCOCCSC(=N)N)cc1 | -67.7% (active)
COC(=O)C(=[N+]=[N-])C(=O)c1ccc([N+](=O)[O-])o1 | 89.6%
O=C(/C=C/c1ccccc1)c1ccccc1O | 92.3%
CCCCCCCCCCCC1=NCCCN1CCCC | 100%
CC(C)=C1C=C2CC[C@@H]3[C@](C)(CCC[C@@]3(C)C(=O)O)[C@H]2CC1 | 100%
N#CC1c2ccccc2C=CN1C(=O)CCCl (stereo not given) | 97.3%
CN(C)CC(C)(CN(C)C)C(=O)/C=C/c1c(Cl)cccc1Cl | 12.7%
Cc1ccc(NC2=CC(=O)C(=O)c3ccccc32)cc1 | -63.5% (active)
CCOC(=O)C1(C)CCCC1N (stereo not given) | 106%
CCN1/C(=C/C(C)=C/c2sc3ccc4ccccc4c3[n+]2CC)Sc2ccc3ccccc3c21 | -79.8% (active)
O=C(c1ccccc1)c1cc2ccccc2oc1=O | 104%
O=[N+]([O-])/C(=C/c1ccccc1)c1ccccc1 | 101%

Structure (SMILES) | growth
Nc1nc2ncc(CNc3ccc(C(=O)NC(CCC(=O)NC(CCC(=O)NC(CCC(=O)NC(CCC(=O)NC(CCC(=O)O)C(=O)O)C(=O)O)C(=O)O)C(=O)O)C(=O)O)cc3)nc2c(=O)[nH]1 (stereo not given) | 107%
NC(=Nc1nc(-c2ccccn2)cc2ccccc12)c1ccccn1 | -55% (active)
Oc1c(Cl)cc(Cl)cc1C(c1cc(Cl)cc(Cl)c1O)C(Cl)(Cl)Cl | 17.9%
O=[N+]([O-])c1ccc(N2CCN(Cc3ccccc3)CC2)c2c1no[n+]2[O-] | 30.3%
CCOC(=O)c1cc(CC)sc1NC(=O)CC(C)=O | 88.6%
CCOc1cc(F)c([N+](=O)[O-])cc1[N+](=O)[O-] | 30.5%
O=C1C=CC(=O)c2c(O)c(CO)c(CO)c(O)c21 | 14%
Oc1ccc(Nc2ccc3ccccc3c2)cc1 | 53.3%
Nc1ccc(Oc2ccccc2)c(Cl)c1 | 94.6%
NCC(=O)NC(CC(=O)O)C(=O)O (stereo not given) (H-Gly-[ξD]-OH) | 104%
CCC[CH2][Sn]1([CH2]CCC)[O]C2C(CO)OC(n3ccc(N)nc3=O)C2[O]1 (stereo not given) | -47.2% (active)
O/N=C1\c2ccccc2-c2ccc(F)cc21 | 107%
CCc1cccc(CC)c1N1C(=O)C=CC1=O | 86.6%
O=C1CSC(=S)N1Cc1cccnc1 | 85.1%
CCCCCCC1N=C(N)N=C(N)N1c1cccc(Cl)c1 (stereo not given) | 31.7%
O=C(c1ccccc1)C(Br)C(Br)c1ccccc1 (stereo not given) | 2.17% (active)
CC/C(=C(/CC)c1ccc(O)cc1)c1ccc(O)cc1 | 43.9%
CC1(C)N=c2cc3c(cc2N1c1ccc(Cl)cc1)=Nc1ccccc1N3c1ccc(Cl)cc1 | 19.3%
O=C1/C(=C/c2ccccn2)CCc2ccccc21 | 108%
CCCC[n+]1c(/C=C\c2c(OC)cc(OC)cc2OC)ccc2ccccc21 | 9% (active)
